Screening results: PubChem, National Center for Advancing Translational Sciences (NCATS)
Rows were chosen to be rich in hits. Some 14% of all compounds tested hit in one or more screens of this group.
FBPA Giardia inh – blocks Giardia fructose-bisphosphate aldolase activity; Potency, µM (doses to about 59.6 µM), for inactives: at the top dose activity, negative = inhibition, actives largely listed as inhibitors; purified Giardia FBPA; 290,000 tested, 0.71% active; further: potency means the concentration at half of the fitted maximal effect; on the % scale 0 is the no-effect control and ±100 the full control effect; nearly all actives have a fitted effect of over 55% in size
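40 nM FBPA preincubated 10 min at RT with compound (up to 57.5 uM final), then substrate plus GAPDH/TPI/NAD/arsenate coupling and diaphorase/resazurin added. Fluorescence read after 20 min at RT, 525/598 nm.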
LmPK inhibitor – blocks Leishmania mexicana pyruvate kinase activity. purified LmPK, Kinase-Glo ATP luminescence, 1 h. Potency, µM (highest dose often 57.5 µM), inactives show at the top dose activity change, negative = inhibition, hits mostly inhibitors. 290,000 tested, 0.37% active; further: potency means the concentration at half of the fitted maximal effect; on the % scale 0 is the no-effect control and ±100 the full control effect
Target sequence (Q27686 whole entry, looked up): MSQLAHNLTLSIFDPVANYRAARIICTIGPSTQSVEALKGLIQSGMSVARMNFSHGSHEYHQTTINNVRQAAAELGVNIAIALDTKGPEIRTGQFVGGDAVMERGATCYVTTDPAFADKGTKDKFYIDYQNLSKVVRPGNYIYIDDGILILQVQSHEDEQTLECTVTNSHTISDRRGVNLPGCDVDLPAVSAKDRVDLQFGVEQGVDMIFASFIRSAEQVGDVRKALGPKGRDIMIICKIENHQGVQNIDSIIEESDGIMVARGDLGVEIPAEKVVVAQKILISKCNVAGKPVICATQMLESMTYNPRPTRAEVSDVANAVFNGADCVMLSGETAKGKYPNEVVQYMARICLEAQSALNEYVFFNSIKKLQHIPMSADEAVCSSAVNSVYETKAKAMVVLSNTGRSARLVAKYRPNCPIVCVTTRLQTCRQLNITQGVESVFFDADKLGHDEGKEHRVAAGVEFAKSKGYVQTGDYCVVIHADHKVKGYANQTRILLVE
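Purified LmPK (0.1 nM) with 0.5 mM PEP and 0.1 mM ADP in imidazole buffer pH 7.2 with MgCl2/KCl, 1 h at room temperature. ATP formed was read by luciferase luminescence and normalized to no-enzyme and uninhibited controls.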
CHX counter – affects cycloheximide protein synthesis inhibition readout, counter-screen; cell reporter, cycloheximide protein synthesis inhibition counterscreen; max response, %; 300,000 tested, 12% active; AID 2314; in the data active means max response mostly above about 13%, no sharp cut-off; inactive means mostly below about 14%; further: read at 38.3 µM for the half of the compounds with a filed dose; 0% is about no effect
Shiga inhibitor – Shiga toxin inhibition | 290,000 tested, 9.2% active | inhibition, % at 38.7 µM | Vero cells, Shiga toxin protein synthesis inhibition reporter | AID 2315; in the data active means inhibition mostly above about 28%, no sharp cut-off; inactive means mostly below about 43%; further: 0% is about no effect
NS1 inh – influenza NS1 inhibition. Potency, µM (series often up to 46.1 µM), inactives show at the highest dose activity, positive = more growth. 270,000 tested, 0.4% active. AID 2326; calls by dose curve; further: potency means the concentration at half of the fitted maximal effect; actives are rising curves; nearly all actives have a fitted effect of over 50% in size
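Compounds were scored for reversing the slow growth caused by influenza A NS1 in S. cerevisiae, measured by optical density at 600 nm. Assay medium contained 2% galactose at pH 6.0; NS1-free yeast of the same strain were the positive control.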
* = called active by the depositor; ? = inconclusive; · = no result shown; [ ] = another dose, or the depositor's remark. Unless noted, the call rests on the fitted dose curve; in most records, active means well fitted curve in the direction sought with a large enough effect; inconclusive means small, poorly fitted or top-dose-only effect, or another doubt; inactive means no such curve, though single readings can be large; an effect the other way counts as inactive or inconclusive.

SMILES | FBPA Giardia inh | LmPK inhibitor | CHX counter | Shiga inhibitor | NS1 inh
CCS(=O)(=O)N1Cc2ccccc2CC1C(=O)Nc1ccc(F)c(F)c1F (stereo unspecified) | 5% | -8% | 25* | 44 | 11%
CN(C)/C=N/c1ncc(C(=O)c2ccc(Cl)cc2Cl)s1 | -3% | 0% | 16 | 3 | ·
CCOC(=O)N1CCN(C(=O)c2ccc3c(c2)sc2nc(-c4ccc(OC)cc4)cn23)CC1 | 0% | 2% | 25* | 51 | 13%
Cc1cccc(NC(=O)CCn2ccnc2C)c1 | -6% | 1% | 21* | 50* | -7%
COc1ccc(N2C(=O)c3ccccc3NC23CCCC3)cc1 | 2% | 3% | 31* | 44* | ·
COc1ccc(/C=C(/C#N)S(=O)(=O)c2ccc(C)cc2)cc1 | -6% | 0% | -4 | 1 | 1%
COc1cc(/C=C(\C#N)C(=O)Nc2cccc(C(=O)O)c2)ccc1OCc1ccc(F)cc1 | -20% | 7% | 25* | 61* | 9%
CCCCc1nc2cc(C(=O)N(C)C(C)c3ccccn3)ccc2o1 (stereo unspecified) | 15% | -15% | 23* | 30* | -5%
Cc1ccc(SC(=O)c2c([N+](=O)[O-])c(C)nn2C)cc1 | -9% | 2% | 12* | 9 | -54%
CCOc1ccc(/C=N/O)cc1 | 1% | -2% | -3 | -13 | 4%
O=C(O)c1cc(=O)c2cccc(O)c2[nH]1 | ? | · | 3 | -2 | ·
COc1ccc(C(=O)Nc2ccc(NC(=O)C3CCCCC3)nc2)cc1 | -3% | -5% | 6 | 13 | -3%
Cc1cc(C(F)(F)Cl)n2ncc(-c3ccccn3)c2n1 | -29% | 2% | -4 | 4 | -2%
COc1ccc(-c2csc(N=C(N)N)n2)cc1 | 3% | 1% | 25* | 68* | -3%
O=C(Nc1cccc(C(F)(F)F)c1)C1CCN(S(=O)(=O)c2ccc(N3CCCC3=O)cc2)CC1 | · | 7% | 6 | 9 | ?
Cc1cc(C)n(-c2nc3ccccc3s2)n1 | 0% | -14% | 56* | 109* | -4%
CC(=O)N1CC(C)Oc2ccc(S(=O)(=O)Nc3ccc(Cl)cn3)cc21 (stereo unspecified) | -5% | -1% | 8 | 14 | 2%
O=C(NN=C1CCCCCCCCCCC1)c1ccncc1 | ? | 3% | 9 | 5 | ·
C=C(C)COc1ccc(-c2[nH]ncc2Oc2ccccc2OC)c(O)c1 | 12% | 10% | 13 | 12 | -115%
COC(=O)N/N=C/c1ccccc1 | 1% | -6% | 17* | 30 | 1%
Cc1ccc(C(=O)Nc2cccc3cccnc23)cc1C | 3% | -6% | 29* | · | -25%
CC1CCCCN1C(=O)c1cc(-c2ccc(Cl)c(Cl)c2)on1 (stereo unspecified) | 4% | -1% | 29* | 76 | -60%
CC(C)=C[C@H]1[C@@H](COC(=O)c2cc3c(cc2Cl)OCO3)C1(C)C | · | · | · | · | 6%
CCOc1ccccc1NC(=O)c1cccc2ccccc12 | 18% | 0% | 2 | · | -33%
CCC(C)Nc1nc(Cl)nc(NCCOc2ccccc2)n1 (stereo unspecified) | 0% | 2% | 33* | 31 | -13%
SMILES | FBPA Giardia inh | LmPK inhibitor | CHX counter | Shiga inhibitor | NS1 inh
COc1ccc(CC(=O)OCC(=O)NC(=O)NC23CC4CC(CC(C4)C2)C3)cc1 | -6% | 9% | 8 | -18 | 6%
COc1ccc(NC(=S)NC(=O)c2ccc(Br)o2)cc1 | -2% | -1% | 67* | 96* | 3%
O=C(COc1ccc([N+](=O)[O-])cc1)Nc1cccc2nsnc12 | -6% | 2% | 1 | -2 | 25%
Nc1nc(Nc2cccc(Cl)c2)nc(NCc2ccco2)c1[N+](=O)[O-] | -7% | 2% | 34* | 36 | -1%
CC(C)CCNc1ncnc2c1nnn2Cc1ccccc1 | 12% | 2% | -2 | -4 | 4%
O=C(c1ccc2ccccc2n1)N1CCN(Cc2c(F)cccc2Cl)CC1 | 7% | 2% | -4 | 5 | -28%
CN1C(=O)Cc2cc(S(=O)(=O)Nc3ccc(Cl)cc3)ccc21 | 14% | 3% | 6 | 36 | 15%
O=C(NC1CCCCC1)c1ccc(CS(=O)(=O)Cc2ccccc2F)o1 | 8% | 1% | 20* | 68* | ?
CC(C)(C)C#CCn1c(/C=[N+](\[O-])C2CCCCC2)nc2ccccc21 | ? | 2% | -2 | 1 | -13%
O=C(Nc1ccccn1)C1COc2ccccc2O1 (stereo unspecified) | -5% | ? | 32* | 64* | 4%
C/C(=N\Nc1cccc([N+](=O)[O-])c1)c1ccccc1O | -28% | 3% | 33* | 73* | ·
O=C1Nc2ccccc2N=C(c2ccccc2)c2ccccc21 | 5% | 3% | 20* | 17 | -5%
c1ccc(OCc2nc(-c3ccccc3)no2)cc1 | 0% | -16% | 58* | 100* | -5%
COc1ccc(C2C3C=CCC(c4cccc(-c5ccc(N(C)C)cc5)c4)C3C(=O)N2Cc2ccccc2)cc1Cl (stereo unspecified) | -1% | · | 22 | 22 | ·
CN(c1ccccc1)c1nc(N)c([N+](=O)[O-])c(Nc2ccccc2F)n1 | -9% | 4% | 19* | 11 | 7%
COC(=O)c1ccc(NC(=S)NNC(=O)c2ccccc2)cc1 | 25% | 6% | 26* | 42 | -2%
Cc1ccc(NC(=O)Nc2cccc3ccccc23)cc1 | · | -9% | 9 | -10 | 3%
